From PubChem BioAssay (NCATS)
Values joined by “and” are separate entries in the source; they are usually repeats but may differ in a detail not shown here. Equal entries are not always repeated. Results filed as inconclusive are left out. Unmarked numbers belong to inactive results. The call rests on the fitted dose curve; in most records, active means well fitted curve in the direction sought with a large enough effect; inconclusive means small, poorly fitted or top-dose-only effect, or another doubt; inactive means no such curve, though single readings can be large or run the other way.

assay: qHTS Assay for Identifying Gametocytocidal Compounds (AID 743244);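 further: actives lower the fluorescent signal which means gametocytes are killed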; settings: P. falciparum 3D7 stage III-V gametocytes, alamarBlue, 72 h; max response: hits give low values
Method in brief: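 Stage III-V P. falciparum 3D7 gametocytes, 20,000 per well, were exposed to compounds for 72 h at 37C, 5% CO2. AlamarBlue was then added for 24 h and viability was read as fluorescence at Ex 525/Em 598 nm.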
On the % scale 0 is the no-effect control and ±100 the full control effect.

| SMILES | max response |
| --- | --- |
| O=C(O)CC(O)(CC(=O)O)C(=O)O | -12% |
| O=C(CO)[C@@H](O)[C@H](O)[C@H](O)CO | 0.975% |
| CC(CN(C)C)CN1c2ccccc2S(=O)(=O)c2ccccc21 (configuration not stated) | -15.2% |
| O=S(O)CO | 18.2% |
| C/C(=C(/CCO)SSCC1CCCO1)N(C=O)Cc1cnc(C)nc1N (configuration not stated) | 4.64% and -7.81% |
| O=C(O)c1cc2ccccc2c(Cc2c(O)c(C(=O)O)cc3ccccc23)c1O | 60.7% |
| COc1cc2c(c(OC)c1OC)-c1c(cc3c(c1OC)OCO3)C[C@@H](C)[C@](C)(O)C2 | 3.46% and 15.8% |
| C=Cc1ccccc1 | 5.81% |
| CO[C@H]1[C@@H](O)[C@H](N)[C@@H](O[C@H]2O[C@H]([C@H](C)N)CC[C@H]2N)[C@H](O)[C@@H]1N(C)C(=O)CN | 15.1% |
| CNC[C@@H]1CC[C@@H](N)[C@@H](O[C@H]2[C@H](O)[C@@H](O[C@H]3OC[C@](C)(O)[C@H](NC)[C@H]3O)[C@H](N)C[C@@H]2N)O1 | -11.2% |
| COC(C)=O | 1.99% |
| NCCC[C@H](N)C(=O)O | -1.29% |
| CC#CCC(C)[C@H](O)/C=C/[C@@H]1[C@H]2C/C(=C/CCCC(=O)O)C[C@H]2C[C@H]1O (some centres not stated) | 11.1% |
| CCCN(CC)C(CC)C(=O)Nc1c(C)cccc1C (configuration not stated) | 0.657% |
| CCC(C)(C)OC(=O)N[C@@H](Cc1c[nH]c2ccccc12)C(=O)N[C@@H](CCSC)C(=O)N[C@@H](CC(=O)O)C(=O)N[C@@H](Cc1ccccc1)C(N)=O | -0.189% |
| O=[N+]([O-])c1ccc(Oc2ccc(N=C=S)cc2)cc1 | 16.5% |

| SMILES | max response |
| --- | --- |
| C[C@H](/C=C/[C@H](C)C(C)(C)O)[C@H]1CC[C@H]2/C(=C/C=C3C[C@@H](O)C[C@H](O)C3)CCC[C@]12C | 11.6% |
| CN(C)Cc1ccccc1 | 9.16% |
| Cc1c(N)nc(C(CC(N)=O)NCC(N)C(N)=O)nc1C(=O)NC(C(=O)NC(C)C(O)C(C)C(=O)NC(C(=O)NCCc1nc(-c2nc(C(=O)NCCCN[C@@H](C)c3ccccc3)cs2)cs1)C(C)O)C(O[C@@H]1O[C@@H](CO)[C@@H](O)[C@H](O)[C@@H]1O[C@H]1O[C@H](CO)[C@@H](O)[C@H](OC(N)=O)[C@@H]1O)c1cnc[nH]1 (some centres not stated) | 6.97% |
| CCOC(=O)[C@H](CCc1ccccc1)N[C@H]1CCCN2CCC[C@@H](C(=O)O)N2C1=O | -15.1% |
| Oc1cccc(-c2c3nc(c(-c4cccc(O)c4)c4ccc([nH]4)c(-c4cccc(O)c4)c4nc(c(-c5cccc(O)c5)c5ccc2[nH]5)CC4)C=C3)c1 | -1.27% and -6.31% |
| OC(CN1CCCCC1)c1cc(-c2ccccc2)on1 (configuration not stated) | -4.26% |
| CC(=O)S[C@@H]1CC2=CC(=O)CC[C@]2(C)[C@H]2CC[C@@]3(C)[C@@H](CC[C@@]34CCC(=O)O4)[C@H]12 | 15.7% |
| CCCCCCCCCC(=O)O | 10.1% |
| CC(=O)O[C@H]1CC[C@@]2(C)C(=CC[C@H]3[C@@H]4CC[C@H](C(C)=O)[C@@]4(C)CC[C@@H]32)C1 | 3.94% |
| CCCCOC(=O)C(=O)Nc1cccc(-c2nn[nH]n2)c1 | 31.5% |
| O=C[C@H](O)[C@@H](O)[C@H](O[C@H]1O[C@H](CO)[C@@H](O[C@H]2O[C@H](CO)[C@@H](O)[C@H](O)[C@H]2O)[C@H](O)[C@H]1O)[C@H](O)CO | 10.4% |
| CCN1CCCC1CNC(=O)c1cc(S(=O)(=O)CC)ccc1OC (configuration not stated) | -5.69% and 12.8% |
| CS(=O)(=O)NC(=O)CCC/C=C\C[C@H]1C(=O)C[C@@H](O)[C@@H]1/C=C/[C@H](O)COc1ccccc1 | -11.4% |
| C[C@H]1C[C@@H]2[C@H]([C@@H](O)C[C@@]3(C)[C@H]2CC[C@]3(O)C(=O)COC(=O)CCC(=O)O)[C@@]2(C)C=CC(=O)C=C12 | -6.5% |
| CCCCCCCC/C=C\CCCCCCCC(=O)OC[C@@H](O)[C@H]1OC[C@H](O)[C@H]1O | -9.22% |
| O=C[C@H](O)[C@@H](O)[C@H](O)[C@H](O)CO | -1.25% |
